A short description of assay [1]: APR_HepG2_CellLoss_72hr: Apredica 72-hour HepG2 Assay for Cell Loss (AID 2282915). Conditions: high-content imaging. The procedure, abridged:
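HepG2 cells were exposed for 72 hr to compounds at 0.39–200 uM (ten concentrations, duplicate) in 0.5% v/v final DMSO. Nuclei were stained with Hoechst 33342 after 3.7% formaldehyde fixation, imaged at 20x, and counted; fits bidirectional versus DMSO.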

Assay [2] in a line: APR_HepG2_P-H2AX_72hr: Apredica 72-hour HepG2 Assay for H2AX Phosphorylation (AID 2282916).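 Also: phospho-histone H2A.x immunostain intensity per cell marking DNA damage.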 The note with it: imaging, actives raise or lower the signal. The procedure, abridged: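 Readout: phospho-H2A.x immunofluorescence (FITC secondary) plus Hoechst nuclear stain, high-content imaging at 20x, six fields/well. HepG2, 72 hr compound exposure, 0.39–200 uM, final DMSO 0.5% v/v. Gain or loss fitted relative to DMSO baseline.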

The nature of assay [3]: APR_HepG2_MitoticArrest_72hr: Apredica 72-hour HepG2 Assay for Mitotic Arrest (AID 2282918). The note with it: high-content imaging, actives raise or lower the signal. The procedure, abridged: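 Read-out is phospho-histone H3 immunofluorescence with Hoechst nuclear segmentation, imaged at 20x. Human HepG2 liver cells received ten concentrations (0.39–200 uM, final DMSO 0.5% v/v) for 72 hr before fixation. Gain or loss of signal was fitted relative to DMSO.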

The nature of assay [4]: APR_HepG2_MicrotubuleCSK_72hr: Apredica 72-hour HepG2 Assay for Microtubule CSK Stabilty (AID 2282919). Conditions: HepG2 microtubule cytoskeleton, high-content imaging, actives raise or lower the signal. The procedure, abridged:
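Ten-point dosing (0.39–200 uM, 0.5% DMSO) of HepG2 for 72 hr, with taxol as the cytoskeletal positive control. The cells were formaldehyde-fixed and then stained with alpha-tubulin/Cy5 and Hoechst. Imaging at 20x used a −2 um Z offset for tubulin.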

Assay [5] is described as follows: APR_HepG2_P-H2AX_24hr: Apredica 24-hour HepG2 Assay for H2AX Phosphorylation (AID 2282920). The note with it: high-content imaging, actives raise or lower the signal. Put shortly: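 HepG2, 24 hr, cpd 0.39–200 uM (10 conc, duplicate), DMSO 0.5% v/v final. Fix 3.7% formaldehyde, Triton X-100 permeabilize, anti-phospho-H2A.x 1:200 + Hoechst 2 ug/mL. Imaged, bidirectional fit vs DMSO.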

Assay [6] in a line: APR_HepG2_StressKinase_72hr: Apredica 72-hour HepG2 Assay for Stress Kinase (AID 2282921). The note with it: HepG2 stress kinase (phospho-c-Jun) imaging, actives raise or lower the signal. Put shortly: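 Phospho-c-Jun immunofluorescence measured by high-content imaging at 20x, six fields per well; bidirectional curve fitting against DMSO as baseline. Dosing: 0.39–200 uM, 72 h, 0.5% DMSO final.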

The nature of assay [7]: APR_HepG2_StressKinase_24hr: Apredica 24-hour HepG2 Assay for Stress Kinase (AID 2282922). Conditions: HepG2 stress kinase (phospho-c-Jun) imaging, actives raise or lower the signal. The procedure, abridged:
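After 24 hr compound treatment (up to 200 uM, final DMSO 0.5% v/v), HepG2 cells are fixed and multiplex-labeled; phospho-c-Jun intensity is captured by high-content fluorescence imaging and analyzed relative to DMSO.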

Assay [8] in a line: APR_HepG2_MitoMass_72hr: Apredica 72-hour HepG2 Assay for Mitochondrial Mass (AID 2282924).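 Also: MitoTracker Red CMXRos stain intensity per cell imaged as mitochondrial mass.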 The note with it: high-content imaging, actives raise or lower the signal. Put shortly: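 Steps: treat HepG2 72 hr (0.39–200 uM, duplicate wells); load MitoTracker Red CMXRos, 250 nM, 30 min; fix with 3.7% formaldehyde, permeabilise with 0.5% Triton X-100; capture images, nuclei via Hoechst 33342; fit bidirectionally against DMSO.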

The nature of assay [9]: APR_HepG2_NuclearSize_72hr: Apredica 72-hour HepG2 Assay for Nuclear Size (AID 2282925). Conditions: high-content imaging, actives raise or lower the signal. Put shortly: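 Compounds (0.39–200 uM, final DMSO 0.5%) were applied to HepG2 for 72 hr. Cells were then formaldehyde-fixed, permeabilized and labelled with Hoechst 33342. Nuclear diameter was quantified from six images per well.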

The nature of assay [10]: ATG_CRE_CIS: Attagene CIS-FACTORIAL HepG2 Assay for human cAMP Responsive Element (CRE) binding protein 3 (AID 2282926). Conditions: HepG2 CRE cis-reporter, Attagene multiplexed mRNA; actives raise or lower the signal. The procedure, abridged: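 Assay format: transient reporter transfection of HepG2, 24 h treatment, total RNA isolation with DNase I step. Reporter abundance read by fluorescence after PCR and capillary separation; DMSO-normalised gain or loss fitting.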

For assay [11], the target named is CCAAT/enhancer-binding protein beta (Homo sapiens) (UniProt P17676). Kind of assay: ATG_C_EBP_CIS: Attagene CIS-FACTORIAL HepG2 Assay for human CCAAT/Enhancer Binding Protein (C/EBP) beta (AID 2282927). Conditions: HepG2 Attagene cis-factorial transcription factor reporter; actives raise or lower the signal. The procedure, abridged:
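RT-PCR/capillary electrophoresis fluorescence of reporter mRNA, 24 h post-dose, in HepG2 cells carrying transfected cis-promoter reporter units. Bidirectional curve fitting against DMSO baseline captures gain or loss of signal.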

Assay [12] is described as follows: ATG_DR4_LXR_CIS: Attagene CIS-FACTORIAL HepG2 Assay for human Liver X Receptor (LXR), DR4 submotif (AID 2282929). Conditions: HepG2 Attagene DR4 cis-reporter, mRNA transcription; actives raise or lower the signal. The procedure, abridged:
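Cells were transfected with multiple reporter transcription units, exposed to chemicals for 24 hours, then lysed for RNA. Reporter mRNA induction was measured by RT-PCR with capillary electrophoresis detection and fitted in both directions relative to DMSO.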

In assay [13] the target is Aryl hydrocarbon receptor (Homo sapiens) (UniProt P35869). Description: ATG_Ahr_CIS: Attagene CIS-FACTORIAL HepG2 Assay for human Aryl Hydrocarbon Receptor (Ahr) (AID 2282930). The note with it: HepG2 AhR cis-factorial reporter transcription; actives raise or lower the signal. The procedure, abridged:
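HepG2 cells transiently transfected with cis-element-driven multiplexed reporter transcription units; endogenous transcription factor activity measured as reporter mRNA 24 h after dosing. RT-PCR, 6-FAM labelling, HpaI digestion, capillary electrophoresis; bidirectional fitting versus DMSO baseline.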

Assay [14] can be described thus: ATG_AP_1_CIS: Attagene CIS-FACTORIAL HepG2 Assay for human Activator Protein 1 (AP-1) (AID 2282931). Conditions: HepG2 Attagene cis-factorial AP-1 reporter mRNA; actives raise or lower the signal. The procedure, abridged:
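Endogenous transcription-factor activity in human HepG2 liver cells is read through a cis-promoter reporter transcript, sampled 24 h after dosing. Detection uses RT-PCR with capillary electrophoresis; values come from bidirectional fitting relative to DMSO.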

The nature of assay [15]: ATG_AP_2_CIS: Attagene CIS-FACTORIAL HepG2 Assay for human Activator Protein 2 (AP-2) (AID 2282932). The note with it: HepG2 AP-2 cis-reporter, Attagene transcription factor profiling; actives raise or lower the signal. Put shortly:
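Assay in transfected HepG2 with promoter-regulated reporters, 24 h incubation after dosing. Signal is reporter mRNA fluorescence (RT-PCR, capillary electrophoresis), analysed for both increases and decreases relative to DMSO controls.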

The nature of assay [16]: ATG_BRE_CIS: Attagene CIS-FACTORIAL HepG2 Assay for human Bone Morphogenetic Protein (BMP) Response Element (BRE) (AID 2282933). Conditions: HepG2 BMP response element reporter, Attagene transcription factor profiling; actives raise or lower the signal. The procedure, abridged: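 HepG2 cells transiently transfected with CIS reporter units (endogenous TF activity, BMP response element), dosed 24 h. Reporter mRNA quantified by RT-PCR, fluorescent labelling and capillary electrophoresis; bidirectional fit vs DMSO baseline.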

Assay [17] concerns the target Retinoic acid receptor alpha (Homo sapiens) (UniProt P10276). Kind of assay: ATG_DR5_RAR_CIS: Attagene CIS-FACTORIAL HepG2 Assay for human Retinoic Acid Receptor Alpha (RARE), DR5 submotif (AID 2282934).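 As to AC50: reporter responds to endogenous RAR alpha beta and gamma in HepG2 not RARA alone.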 Conditions: HepG2 Attagene cis-factorial RARE DR5 reporter, mRNA; actives raise or lower the signal. Put shortly: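 HepG2 cells transiently transfected with multiplexed reporter units under cis (DR5 RARE) promoters, so endogenous transcription factor activity is measured. After 24 h compound exposure, reporter mRNA is quantified by RT-PCR with fluorescent labelling and capillary electrophoresis; bidirectional fitting versus DMSO.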

Assay [18] can be described thus: ATG_CMV_CIS: Attagene CIS-FACTORIAL HepG2 Assay for human CMV (Internal Marker) (AID 2282928).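 Also: endpoint acts as a background internal control marker rather than a target.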 Conditions: HepG2 CMV promoter reporter, transcription factor profiling; actives raise or lower the signal. The procedure, abridged:
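Reporter transcripts from transfected HepG2 cells are isolated after 24 h of chemical dosing, reverse-transcribed and amplified. Fragments labeled with 6-FAM are cut with HpaI and quantified by capillary electrophoresis; DMSO defines baseline.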

Assay [19] can be described thus: APR_HepG2_p53Act_72hr: Apredica 72-hour HepG2 Assay for p53 Activation (AID 2282923).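 Also: average cellular p53 protein immunofluorescence intensity in HepG2 cells.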 The note with it: high-content imaging, actives raise or lower the signal. Put shortly:
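Readout: p53 immunofluorescence quantified by automated high-content imaging at 20x, six fields per well, nuclei located via Hoechst. Dosing ran 72 hr over ten concentrations from 0.39 to 200 uM; bidirectional curve fitting against DMSO baseline.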

The source made the active and inactive calls. The calls were made as follows: active = hit-call score of the fitted dose curve at least 0.9, where 1 is the maximum; inactive = score below 0.9.

Data on 6 compounds can be found in PubChem BioAssay (EPA / NIEHS).

The AC50 is the concentration at which the activity in the assay is half-maximal.

Sequence of Retinoic acid receptor alpha (Homo sapiens) (P10276 whole entry, looked up): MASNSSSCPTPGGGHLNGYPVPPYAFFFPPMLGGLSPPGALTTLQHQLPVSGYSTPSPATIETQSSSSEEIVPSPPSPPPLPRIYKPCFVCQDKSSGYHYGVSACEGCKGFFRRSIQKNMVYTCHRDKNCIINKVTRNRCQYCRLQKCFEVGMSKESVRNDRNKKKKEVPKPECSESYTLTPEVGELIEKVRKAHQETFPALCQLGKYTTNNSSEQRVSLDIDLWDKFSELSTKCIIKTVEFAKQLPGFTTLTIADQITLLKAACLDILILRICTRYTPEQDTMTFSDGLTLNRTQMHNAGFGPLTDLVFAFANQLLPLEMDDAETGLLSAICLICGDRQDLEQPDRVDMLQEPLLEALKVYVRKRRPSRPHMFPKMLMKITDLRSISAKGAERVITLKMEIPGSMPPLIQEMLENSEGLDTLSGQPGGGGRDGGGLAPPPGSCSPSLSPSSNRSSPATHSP
Sequence of CCAAT/enhancer-binding protein beta (Homo sapiens) (P17676 whole entry, looked up): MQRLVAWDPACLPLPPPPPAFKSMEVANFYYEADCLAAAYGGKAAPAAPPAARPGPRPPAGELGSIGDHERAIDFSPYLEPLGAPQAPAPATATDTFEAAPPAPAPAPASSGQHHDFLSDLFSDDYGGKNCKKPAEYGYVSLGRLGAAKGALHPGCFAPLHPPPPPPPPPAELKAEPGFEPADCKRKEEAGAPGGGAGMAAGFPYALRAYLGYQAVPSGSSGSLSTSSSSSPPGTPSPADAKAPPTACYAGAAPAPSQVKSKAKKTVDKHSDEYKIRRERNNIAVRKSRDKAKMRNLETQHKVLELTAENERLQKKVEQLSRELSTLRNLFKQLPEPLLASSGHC
Sequence of Aryl hydrocarbon receptor (Homo sapiens) (P35869 whole entry, looked up): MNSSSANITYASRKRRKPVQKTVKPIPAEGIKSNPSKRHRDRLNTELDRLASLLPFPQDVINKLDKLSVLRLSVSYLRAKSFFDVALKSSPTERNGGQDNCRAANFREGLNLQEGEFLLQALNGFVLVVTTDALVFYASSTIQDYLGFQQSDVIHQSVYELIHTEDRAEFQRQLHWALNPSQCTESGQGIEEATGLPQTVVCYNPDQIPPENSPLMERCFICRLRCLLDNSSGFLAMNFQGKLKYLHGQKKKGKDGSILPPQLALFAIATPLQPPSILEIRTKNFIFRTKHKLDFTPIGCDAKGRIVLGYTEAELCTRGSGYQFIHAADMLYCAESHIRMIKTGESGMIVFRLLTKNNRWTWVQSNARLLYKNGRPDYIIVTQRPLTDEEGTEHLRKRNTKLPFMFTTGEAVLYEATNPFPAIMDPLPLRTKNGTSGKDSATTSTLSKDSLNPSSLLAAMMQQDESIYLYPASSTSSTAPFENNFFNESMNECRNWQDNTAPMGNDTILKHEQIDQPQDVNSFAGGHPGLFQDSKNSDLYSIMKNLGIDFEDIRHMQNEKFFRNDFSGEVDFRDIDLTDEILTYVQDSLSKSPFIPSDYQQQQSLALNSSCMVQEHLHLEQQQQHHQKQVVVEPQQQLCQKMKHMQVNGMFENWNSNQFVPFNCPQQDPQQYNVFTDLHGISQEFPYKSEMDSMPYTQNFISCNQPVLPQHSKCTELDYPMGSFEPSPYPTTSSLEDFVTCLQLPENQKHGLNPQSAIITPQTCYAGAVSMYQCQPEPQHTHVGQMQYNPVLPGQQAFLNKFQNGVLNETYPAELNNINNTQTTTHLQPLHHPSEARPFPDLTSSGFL

For the compound `COS(C)(=O)=O`, the outcome in assay [1], in [2], in assay [3], in [4], in assay [5] and in assay [6] was inactive. In addition, the result in assay [7], in [8], in assay [9], in assay [10], in assay [11] and in [12] was inactive. In addition, the outcome in assay [14], in assay [15] and in assay [16] was inactive. For the same compound, the AC50 in [13] is 22.1 µM (active).

Regarding `FC(F)C(F)(F)COCC1CO1` (stereo unspecified), the outcome in [10], in [11], in assay [12], in [13], in assay [14] and in assay [15] was inactive. In [17], the compound was called inactive.

With `COc1cc(C(C)C)c2c(c1)S(=O)(=O)N(COc1cc(=O)n3cccc(OCCN4CCCCC4)c3n1)C2=O`, the half-maximal activity concentration (AC50) in [1] is 23.1 µM (active); in [5] it was 10.7 µM (active); in assay [10] it was 3.96 µM (active); in assay [11], 3.74 µM (active); in assay [12], 0.643 µM (active); in assay [14], 2.24 µM (active). Moreover, in assay [17], the concentration at half-maximal activity (AC50) is 0.812 µM (active). The outcome in [2], in [3], in assay [4], in assay [6], in assay [7] and in assay [8] was inactive. The compound was called inactive in [9], in [13], in assay [15] and in assay [16].

As for `FC(F)=C(F)C(F)(F)C(F)(F)C(F)(F)C(F)(F)C(F)(F)C(F)(F)F`, the compound was called inactive in assay [10], in [11], in [12], in assay [13], in assay [14] and in assay [15]. Moreover, the call in assay [16] and in assay [17] was inactive.

Regarding `NCC(F)(F)C(F)(F)C(F)(F)C(F)(F)F`, the call in assay [10], in assay [11], in assay [18], in assay [12], in assay [13] and in [14] was inactive. The compound was called inactive in assay [15], in assay [16] and in assay [17].

Consider `CC1(C)C(=O)N(Cl)C(=O)N1Cl`, for which the compound was classed as inactive in [1], in [2], in [5], in assay [6], in assay [7] and in assay [19]. Further, the compound was classed as inactive in assay [9], in assay [10], in [11], in assay [12], in assay [13] and in assay [14]. Moreover, the result in assay [15] and in assay [16] was inactive.
